In ChEMBL document CHEMBL4513216, “Probing the Open Global Health Chemical Diversity Library for Multistage-Active Starting Points for Next-Generation Antimalarials” (ACS Infect Dis, 2020) one finds INHIBITION data, which are given here for 102 molecules.

The campaign covered roughly 69,000 compounds. About 8,600 (12%) showed an effect of 50% or more. The sample as a whole holds a higher share of strong results than the screen did.

This assay concerns Plasmodium berghei. The assay is described as follows: Screen against P. berghei liver stage (PbLuc), transformed with Luciferase, at 10uM. The conditions noted are these: tested at 10 uM. It counts as functional, HepG2.
Turning to `c1cncc(N2CCC(c3ccncc3)CC2)c1`, the INHIBITION is 26.221%.
For `Cc1cc(C)n(CC(=O)NCc2ccccn2)n1` the value was 3.58%.
For the molecule `CC(C)[C@@H]1CN(C(=O)CN(C)Cc2ccccc2)C[C@H]1C(=O)O`, the INHIBITION was 47.9%.
Take `CCc1nc(CN2CCCN(C(=O)COCC3CC3)CC2)cs1`: the INHIBITION stood at 54.3%.
Then `CCC(CNC(=O)c1ccc(Br)o1)N1CCc2ccccc2C1` (configuration not stated), with 16.8%; and `COc1cc(N2CCC3(CCCN(Cc4ccccn4)C3)C2)ncn1` (configuration not stated), with 84.7%; and `O=C1CN(CC2CC2)Cc2nc(NCc3ccccc3)sc21`, with 29.3%.
Take `CCOC1CC2(CCN(Cc3cccn3C)CC2)C1`: the INHIBITION is on record as 29%.
On to `CCCN(CC(=O)N(C)C)C(=O)c1ccc(-c2nc(C)cs2)cc1`, for which the INHIBITION is reported as 18.9%.
Then `CC(C)c1noc(C(C)N2CCC(c3nc4ccccc4[nH]3)CC2)n1` (configuration not stated), with 36.5%; and `CN1CCS(=O)(=O)[C@@H]2CCN(C(=O)CC(C)(C)C)CC[C@@H]21`, with 35.8%.
For `CC(C)c1nnc2n1CC(CNCc1ccsc1)CC2` (configuration not stated) the value was 5.85%.
Regarding `Cc1nn(CCO)c(C)c1CNC1CCOc2ccccc21` (configuration not stated), the INHIBITION is on record as 13%.
For the molecule `COCc1cn(C2CCN(C(=O)Cc3ccsc3)CC2)nn1`, the INHIBITION is 34.8%.
Then `O=S(=O)(NCc1ccccc1)Nc1ccc(-n2cncn2)cc1`, with 35%; and `COc1ccccc1CNCc1nn(-c2ccccc2)c2c1CCC2`, with 36.8%.
On to `Cc1cnn(CC2CCCCN2C(=O)c2cnc3n[nH]c(C)c3c2)c1` (configuration not stated), for which the INHIBITION stood at -14%.
`COc1ccc(CC(=O)NCCNS(=O)(=O)c2ccc(C)cc2)cc1`: the INHIBITION is on record as -57.5%.
Take `CCc1cc(NCC(O)CN2CCCCC2)ncn1` (configuration not stated): the INHIBITION was 27.4%.
On to `Cc1ccc(N2CCC3(CCN(Cc4ccccn4)CC3)CC2)nn1`, for which the INHIBITION turned out to be -42.6%.
Turning to `c1coc(CN2CCO[C@H]3[C@H](OCC4CC4)CC[C@@H]32)c1`, the INHIBITION is listed as -2.27%.
Take `CCN(Cc1ccncc1)C1CCCN(Cc2ccc(F)cc2Cl)C1` (configuration not stated): the INHIBITION amounted to 62.4%.
As for `O=C(Cn1cccn1)Nc1ccc(N2CCOCC2)cc1`, the INHIBITION is recorded as 68.9%.
For `O=C1NCCCCC1NCc1csc(-c2ccccn2)n1` (configuration not stated), the INHIBITION came to 8.07%.
Regarding `Cc1cc(Cl)c(C)c(S(=O)(=O)N2CCN(Cc3ccccn3)CC2)c1Cl`, the INHIBITION is reported as 18.6%.
`Cc1cccc(CN2CC[C@@H]3[C@@H]2CCN3C(=O)c2cc(C)oc2C)n1`: the INHIBITION was -6.23%.
Take `CC1CN(c2ncccc2C(=O)Nc2cccc3c2CCCC3)CCN1` (configuration not stated): the INHIBITION is given as -63.6%.
As for `O=C(NCCC(=O)N1CCCc2ccccc21)c1cc(F)cc(F)c1`, the INHIBITION stood at -19.9%.
Then `OC1CCCN(Cc2ccnc(-c3cccnc3)n2)C1` (configuration not stated), with 19.6%; and `c1cncc(CN2CC[C@H]3O[C@@H](COCC4CCOCC4)CC[C@H]32)c1`, with 33.4%.
Take `CCOc1ccc(C#N)cc1NC(=O)N1CCC(n2cncn2)CC1`: the INHIBITION turned out to be -31.4%.
Consider `O=S(=O)(NC1CCC12CCN(CC1CCOCC1)CC2)c1ccccc1` (configuration not stated), for which the INHIBITION was 36.4%.
For the molecule `Cc1cc(Nc2cnccn2)cc(C2CCCN2)n1` (configuration not stated), the INHIBITION was 21.7%.
`CS(=O)(=O)N1C[C@H](NC(=O)c2ccno2)[C@@H]2OCCC[C@@H]21`: the INHIBITION is reported as 38.5%.
For the molecule `Cc1nccnc1N1Cc2cnn(Cc3ccc(F)cc3)c2C1`, the INHIBITION came out at 39.1%.
For the molecule `COCCOc1ccnc(-c2noc([C@@H]3CCCN3CC3CC3)n2)c1`, the INHIBITION is 18.4%.
Then `CCN(CCn1cccn1)Cc1nc(-c2cc(F)ccc2F)oc1C`, with 26.1%; and `CSCC(=O)N1CCc2c(cnc(C)c2-c2noc(-c3ccco3)n2)C1`, with 33%; and `CC(O)c1cn(Cc2ccc(F)cc2)nn1` (configuration not stated), with 23.6%.
In the case of `O=C([C@H]1CCCO1)N1CC[C@H](O)[C@@H]1Cc1cccnc1`, the INHIBITION is 39.4%.
Turning to `O=C(c1cccs1)N1CCC(Cn2nc(-c3ccco3)ccc2=O)CC1`, the INHIBITION was found to be 33.5%.
`COCCc1ncc(CNC2(c3ccc(Cl)cc3)CC2)cn1`: the INHIBITION is -57.4%.
Take `CC1(C)CN(Cc2csc(CS(C)(=O)=O)n2)Cc2ccccc21`: the INHIBITION is given as 60.8%.
In the case of `Cc1ccsc1C(=O)N1C[C@@H](C(=O)O)[C@H](C(C)C)C1`, the INHIBITION is on record as 24.4%.
For `CC(C)c1noc(CN(Cc2ccc(F)cc2)C2CC2)n1` the value was 82.4%; for `C[C@@H]1CN(C(=O)C2(Cn3cccn3)CC2)C[C@@]1(O)C1CCC1`, 9.845%; for `CCc1nc(CNC2CCN(S(C)(=O)=O)CC2)cs1`, 28.3%.
Consider `O=C(NCCNc1cc(N2CCCC2)cnn1)Nc1ccccc1F`, for which the INHIBITION worked out at 53.8%.
For `CCOc1cccc(CNc2cnn(CC(C)C)c2CC)c1`, the INHIBITION is 39.5%.
`CC(NCC(=O)N1CCc2sccc2C1)c1ccccc1F` (configuration not stated): the INHIBITION amounted to 14.9%.
In the case of `CN1CCCC1c1ccnc(-c2ccccc2)n1` (configuration not stated), the INHIBITION is -24.4%.
For `CN(C)[C@@H]1CCN(c2ncc(F)cn2)[C@H]1Cc1cccnc1` the value was 9.72%; for `CC(C)c1noc(CCCC(=O)NC(C)c2nnc3n2CCC3)n1` (configuration not stated), 50.2%.
`Cc1nc(CNC(=O)N(Cc2ccccc2)CC(C)(C)O)oc1C`: the INHIBITION is given as 28.6%.
For the molecule `CC(O)CN1CCN(C(=O)c2cnc(OC(C)C)c(Cl)c2)CC1` (configuration not stated), the INHIBITION is given as 40.5%.
Consider `Cc1cccc(NC(=O)Cc2cnc3n(C)c(=O)[nH]c(=O)n23)c1`, for which the INHIBITION came out at 27.5%.
Turning to `O=C(C1CCOCC1)N1CCO[C@H]2[C@H](Oc3cccnc3)CC[C@@H]21`, the INHIBITION is listed as 10%.
In the case of `Cn1ccnc1CN1CCC(CCC(=O)Nc2ccccc2Cl)CC1`, the INHIBITION is listed as 9.72%.
Turning to `CCC1(CC)CC(=O)N(CC(O)c2cccc(Br)c2)C1=O` (configuration not stated), the INHIBITION came out at -8%.
For `Cc1noc(-c2cccnc2N(C)Cc2cscn2)n1`, the INHIBITION came out at 68.8%.
On to `O=C(c1ccncc1)N1CCCn2nnc(Cn3cccn3)c2C1`, for which the INHIBITION is listed as 33%.
For `Cc1noc(C)c1CN1C[C@@H]2COC[C@H](C(=O)N3CCOCC3)[C@@H]2C1`, the INHIBITION is 13.6%.
Regarding `Cc1cc(C)c(CNC(=O)NCC2CCCOC2)c(=O)[nH]1` (configuration not stated), the INHIBITION stood at 27.5%.
`Cc1ccc(NC2(C(=O)NCCCc3c(C)n[nH]c3C)CCCC2)cc1`: the INHIBITION turned out to be -40.9%.
In the case of `O=C(N1CCOCC1)[C@@]12CCO[C@@H]1CCN(CC1CCCC1)C2`, the INHIBITION is given as 53.4%.
Consider `O=C(CSC1=NS(=O)(=O)c2cc(Cl)ccc2N1)c1ccccc1`, for which the INHIBITION worked out at 11.8%.
For the molecule `CN(C)C(=O)c1cn[nH]c1C1CCCN1Cc1nccn1C` (configuration not stated), the INHIBITION is 55.8%.
On to `CCOCC(=O)N1C[C@H]2CC[C@@H](C1)N(Cc1ccccn1)C2=O`, for which the INHIBITION is listed as 28.7%.
For `c1cncc(CNCc2cccs2)c1` the value was 6.26%; for `Nc1nc(C2CCN(C(=O)c3cscn3)CC2)cs1`, 34.7%.
For `Cc1cccc(C(=O)N(CC(=O)O)CC(C)C)c1` the value was 28.1%; for `O=S(=O)(NCC(O)c1ccc2c(c1)CCO2)c1ccccc1F` (configuration not stated), 50.5%; for `CS(=O)(=O)c1cccc(C(=O)NCC2(c3ccccc3)CC2)c1`, 86.8%.
Turning to `CC(C)NCC1OCCc2cn(C)nc21` (configuration not stated), the INHIBITION turned out to be 55.5%.
Regarding `Cc1nn(C)c(N(C)C)c1CNCc1cccc(Cl)c1`, the INHIBITION amounted to 68.1%.
For `CCNC(=O)N1CCc2ccc(NC(=O)NCc3ccsc3)cc21`, the INHIBITION is 47%.
As to `CSc1ccc(-c2nc(CN3CCC(NC(C)=O)C3)c(C)o2)cc1` (configuration not stated), the INHIBITION was determined as 66.8%.
As for `CCC1CN(CCCNS(C)(=O)=O)c2ccccc2O1` (configuration not stated), the INHIBITION came out at 50.1%.
`COCCC(=O)N1C[C@H](C(C)C)[C@@H](N(C)C)C1`: the INHIBITION is on record as 19.4%.
Take `Cc1nc(O)cc(CN2C[C@H](NC(=O)C3CCC3)[C@@H](C3CC3)C2)n1`: the INHIBITION is given as 18.9%.
Regarding `Cc1ccc(C)c(OCC(=O)NC2CCN(c3ccccn3)CC2)c1`, the INHIBITION turned out to be -43.2%.
Take `NC(=O)c1cc(C2CCCN(CCOc3cccc(F)c3)C2)n[nH]1` (configuration not stated): the INHIBITION stood at 43.48%.
As for `CN(c1cccnn1)[C@@H]1CC[C@@H]2CN(Cc3cccc(C(=O)O)c3)C[C@@H]21`, the INHIBITION is 30.6%.
Then `FC(F)(F)COCCN1CCN(c2ccc3nncn3n2)CC1`, with 38.8%; and `CN(Cc1cccnc1)C[C@@H]1OC[C@H]2CN(Cc3ccco3)CC[C@H]21`, with 8.03%; and `Cc1nc(C)n(CC2CCCN(CCOc3cccc(F)c3)C2)n1` (configuration not stated), with 48.4%.
For the molecule `CCN(C(=O)C(C)C)C(c1cccnc1)c1ccc2c(c1)CCO2` (configuration not stated), the INHIBITION stood at 3.87%.
Consider `O=C(NC1CC1)[C@H]1CC[C@@H]2[C@@H](CCN2Cc2ccsc2)O1`, for which the INHIBITION is on record as 20.9%.
Turning to `NC(=O)CN1CCC2(CC1)C[C@@H](O)[C@H](c1ccccc1)NC2=O`, the INHIBITION was found to be 53.2%.
In the case of `O=C(CC(F)(F)F)Nc1cc(F)ccc1OCC1CCCO1` (configuration not stated), the INHIBITION stood at -6.14%.
On to `N#Cc1c(Cl)nsc1NCc1ccc(N2CCCC(C(N)=O)C2)cc1` (configuration not stated), for which the INHIBITION was 26.6%.
Take `O=C([C@@H]1CCCO1)N1CCOCC2(CCN(Cc3cccnc3)C2)C1` (some centres not stated): the INHIBITION amounted to 40.3%.
In the case of `CN1C(=O)CCCC12CCCN(C(=O)c1cccc(C(F)(F)F)c1)C2` (configuration not stated), the INHIBITION is on record as 40.8%.
As to `O=C1NCCCCC1Sc1ccccc1F` (configuration not stated), the INHIBITION is recorded as 13.6%.
As for `N#Cc1ccccc1C(=O)N1C[C@@H]2CC[C@H]1CN(c1ncccn1)C2`, the INHIBITION was 12.9%.
For `O=C(Cc1ccsc1)N1CCC(O)(CN2CCc3ccccc3C2)C1` (configuration not stated) the value was 30.8%; for `CC(C)c1nc2n(n1)CC(NCC(=O)NCCC1=CCCCC1)CC2` (configuration not stated), 51.1%; for `Cc1noc(C)c1-c1cncc(C2CCCN2Cc2cncnc2)n1` (configuration not stated), 22.2%.
As for `NC(=O)c1cccc2nc([C@H]3CCN(Cc4ccccc4F)C3)[nH]c12`, the INHIBITION is given as 14.9%.
`CS(=O)(=O)NCCCN1CCCC1c1ccsc1` (configuration not stated): the INHIBITION is given as -5.25%.
For `CCOc1ccccc1-n1c(-c2cn(CC)nc2C)n[nH]c1=O` the value was 18%; for `CS(=O)(=O)CC(=O)N1C[C@H]2CCC[C@@]2(COc2ccccn2)C1`, -0.453%.
